Records with an inconclusive call do not appear. Entries that show only a call come without a potency. The source made the active and inactive calls. Calls come from the whole dose curve.
Target: Beta-2 adrenergic receptor (Homo sapiens) (UniProt P07550)
Experiment: Adrenergic beta2 receptor (ADRB2) small molecule agonists, cell-based qHTS assay (AID 1963593);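 note: CHO cells stably overexpressing human ADRB2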
Summary of the method: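 CHO cells stably over-expressing ADRB2 were plated overnight at 37C, then dosed with compounds plus a stimulation mix containing 100uM IBMX and 25uM Ro-20-1724 for 0.5hr at room temperature. cAMP was measured by HTRF competition, 1hr.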

Sequence of Beta-2 adrenergic receptor (Homo sapiens) (P07550 whole entry, looked up): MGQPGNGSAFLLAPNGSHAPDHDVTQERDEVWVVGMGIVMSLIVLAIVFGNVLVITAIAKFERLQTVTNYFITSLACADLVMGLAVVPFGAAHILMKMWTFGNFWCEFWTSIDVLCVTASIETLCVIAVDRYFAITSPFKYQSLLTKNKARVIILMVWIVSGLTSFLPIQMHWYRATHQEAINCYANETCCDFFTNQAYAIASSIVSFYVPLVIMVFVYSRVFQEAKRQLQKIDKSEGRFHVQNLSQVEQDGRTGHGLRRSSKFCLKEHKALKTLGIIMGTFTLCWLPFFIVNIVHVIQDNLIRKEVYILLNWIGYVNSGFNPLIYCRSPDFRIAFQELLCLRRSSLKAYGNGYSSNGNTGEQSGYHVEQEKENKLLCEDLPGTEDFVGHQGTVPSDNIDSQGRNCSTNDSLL

| SMILES | Potency |
| --- | --- |
| CCCCCCOC(=O)C(C)C | inactive |
| c1ccc(CNc2ncnc3nc[nH]c23)cc1 | inactive |
| O=S(=O)(O)c1ccc(O)c2ncccc12 | inactive |
| CC(C)OC(=O)C(C(=O)OC(C)C)=C1SC=CS1 | inactive |
| C#CC(C)N(C)C(=O)Nc1ccc(Cl)cc1 (centres undefined) | inactive |
| CC(C)COC(=O)c1ccccc1 | inactive |
| C=CCn1c(=O)n(CC=C)c(=O)n(CC=C)c1=O | inactive |
| CC(=O)CC(c1ccc([N+](=O)[O-])cc1)c1c(O)c2ccccc2oc1=O (centres undefined) | inactive |
| Oc1ccc(Cl)c2cccnc12 | inactive |
| CCCCC(CC)COC(=O)CC#N (centres undefined) | inactive |
| CCC(C)c1nccnc1OC (centres undefined) | inactive |
| SCCCCCCCCS | inactive |
| CCN(CC)CCOc1ccccc1C(=O)CCc1ccccc1 | inactive |
| CC1(C)S[C@@H]2[C@H](NC(=O)C(c3ccccc3)S(=O)(=O)O)C(=O)N2[C@H]1C(=O)O (some centres undefined) | inactive |

Reference: PubChem BioAssay (Tox21)
